{"source": "PubChem BioAssay (NCATS)", "note": "Records with an inconclusive call do not appear. Where a call stands in place of a potency, no number is given. Unmarked numbers belong to inactive results. The source made the active and inactive calls. Calls follow the shape of the dose curve; as a rule, active = well fitted inhibition curve with a large enough effect; inconclusive = small, poorly fitted or top-dose-only effect; inactive = no such curve, though single readings can be large or run the other way. Potency is read from the fitted curve at half-maximal effect."}
{"target": "Cytochrome P450 3A4 (Homo sapiens) (UniProt P08684)", "sequence (P08684 whole entry, looked up)": "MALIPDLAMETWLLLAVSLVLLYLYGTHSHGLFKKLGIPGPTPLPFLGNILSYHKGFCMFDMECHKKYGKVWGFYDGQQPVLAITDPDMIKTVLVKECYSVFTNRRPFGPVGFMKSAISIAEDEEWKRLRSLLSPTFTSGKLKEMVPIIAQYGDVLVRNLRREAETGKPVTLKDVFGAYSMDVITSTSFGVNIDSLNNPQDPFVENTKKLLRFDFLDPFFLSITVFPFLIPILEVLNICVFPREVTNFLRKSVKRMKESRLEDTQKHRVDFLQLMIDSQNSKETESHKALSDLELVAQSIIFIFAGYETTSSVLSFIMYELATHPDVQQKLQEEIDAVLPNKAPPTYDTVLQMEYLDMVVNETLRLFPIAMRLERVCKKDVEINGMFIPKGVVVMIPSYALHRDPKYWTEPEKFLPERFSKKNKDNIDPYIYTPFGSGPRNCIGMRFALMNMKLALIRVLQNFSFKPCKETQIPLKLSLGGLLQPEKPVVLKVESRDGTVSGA", "test": "qHTS for inhibitors of CYP3A4 against the NCATS DSHEA and TCM libraries (AID 1919971)", "settings": "recombinant CYP3A4 enzyme activity, luminescence qHTS; series mostly up to 34.1 µM", "from_the_text": "Assay Development and Screening Technology Laboratory (ADST)\nNational Center for Advancing Translational Sciences (NCATS), Rockville, MD\nNational Institute of Health (NIH), Bethesda, Maryland\nDietary Supplements and Natural Products have minor oversight of their safety and efficacy. We assembled a collection of Dietary Supplements and Natural Products (DSNP) as well as Traditional Chinese Medicinal (TCM) Plant extracts, which were screened against an in vitro panel of assays, including a liver cytochrome p450 enzyme panel, CAR/PXR signaling pathways, and P-gp transporter assays, to assess their activity. This pipeline facilitated the interrogation of Natural Product-Drug Interaction (NaPDI) through prominent metabolizing pathways. In addition, we compared the activity profiles of the DSNP/TCM substances with those of an approved drug collection. Many of the approved drugs have well-annotated mechanisms of action (MOA) while the MOAs for most of the DSNP and TCM samples remain unknown. Based on the premise that compounds with similar activity profiles tend to share similar targets or MOA, we clustered the library activity profiles to identify overlap with the NCATS Pharmaceutical Collection to predict the MOAs of the DSNP/TCM substances. Overall, we highlight four significant bioactivity profiles (measured by p-values) as examples of this prediction. To assess broad cytotoxicity, we employed screening against a HepG2 cell line. In addition, transporter-mediated drug interactions are utilized in the characterization of DDIs using a P-glycoprotein (P-gp) assays. To profile potential P-gp activity, a differential cell viability was measured against two cell lines: a parental KB-3-1 human cervical adenocarcinoma cell line and the drug-resistant subline KB-8-5-11 that overexpresses P-gp.\nTo this end, we profiled both collections for potential CAR and/or PXR activity, employing a previously published 1536-well qHTS assay.\n[1] Lee TD, et al. A High-Throughput Screen of a Library of Therapeutics Identifies Cytotoxic Substrates of P-glycoprotein. Mol Pharmacol. Nov 2019;96(5):629-640. doi:10.1124/mol.119.115964\nPROTOCOL TABLE (as described by Inglese J, Shamu CE and Guy RK. 2007)\nSEQUENCE No. (e.g., 1, 2, 3, etc.); […] (e.g., Cells, Incubation, Reagent, etc.); VALUE; DESCRIPTION.\n1; Reagent; 2 uL; cytochrome P450 enzyme and luciferin substrate or buffer only, white solid-bottom Greiner plate.\n2; Compounds and control; 16 nL; Kalypsis pintool (Wako USA) equipped with a 1536-well pin head to transfer to the assay plates.\n3; Incubation; 15 min; room temperature.\n4; Reagent; 2 uL; nicotinamide adenine dinucleotide phosphate (NADPH).\n5; Incubation; 30 - 45 min; room temperature in the dark.\n6; Reagent; 4 uL; P450-Glo assay detection reagent.\n7; Centrifuge; 1000 RPM; 15 seconds.\n8; Incubation; 30 min; room temperature.\n9; Read; Luminescence; ViewLux plate reader.\nNOTES (numbers refer to Sequence numbers above)\n1. A 2 uL mixture of corresponding enzymes and luciferin substrate (final concentrations CYP enzyme-specific and pro-luciferin substrate-specific) or minus-enzyme (assay buffer conditions supplied by the manufacturer for respective enzyme isoform; typically, 100 mM KPO4) and luciferin substrate were dispensed using a BioRAPTR FRD (Beckman Coulter, Brea, CA) into columns of a 1536-well white solid-bottom medium binding plate (Greiner Bio-One, Monroe, NC). Five isoforms of cytochrome P450 were used (CYP1A2, CYP2C9, CYP2C19, CYP2D6, and CYP3A4).\n2. Substances (final concentrations of most substances ranged from 19.5 nM to 39.8 uM) and controls (CYP-specific) were transferred (16 nL) via pintool (Wako Automation, Richmond, VA). Intraplate controls furafylline (CYP1A2), sulfaphenazole (CYP2C9), ketoconazole (CYP2C19), quinidine (CYP2D6), and ketoconazole (CYP3A4) were used correspondingly.\n3. Assay plates were incubated at room temperature for 15 min.\n4-5. […]"}
{"smiles": "CC1=CC[C@H](C(C)C)C=C1", "Potency": "35.5 µM (active)"}
{"smiles": "CCCCCCCCCCCCCC(=O)OCC(O)CO", "note": "(stereo not given)", "Potency": "inactive"}
{"smiles": "COc1ccc(/C=C/c2cc(OC)cc(=O)o2)cc1", "Potency": "inactive"}
{"smiles": "O=c1cc(-c2ccc(O)cc2)oc2cc(O[C@@H]3O[C@H](CO)[C@@H](O)[C@H](O)[C@H]3O[C@@H]3OC[C@](O)(CO)[C@H]3O)cc(O)c12", "Potency": "inactive"}
{"smiles": "CCCCCCCCCCCCCC(=O)O", "Potency": "inactive"}
{"smiles": "OCC1=C[C@@H](O)[C@@H]2C=CO[C@@H](OC3O[C@H](CO)[C@@H](O)[C@H](O)[C@H]3O)[C@H]12", "note": "(stereo not given in full)", "Potency": "inactive"}
{"smiles": "CC(C)=CCCC(C)=CCCC(C)=CCCC=C(C)CCC=C(C)CCC=C(C)C", "Potency": "inactive"}
{"smiles": "COc1cc(/C=C/c2ccccc2)oc(=O)c1", "Potency": "inactive"}
{"smiles": "C[C@@H]1O[C@@H](OC[C@H]2OC(Oc3c(-c4ccc(O)c(O)c4)oc4cc(O)cc(O)c4c3=O)[C@H](O)[C@@H](O)[C@@H]2O)[C@H](O)[C@H](O)[C@H]1O", "note": "(stereo not given in full)", "Potency": "inactive"}
{"smiles": "Cc1ccc(O)c(O)c1", "Potency": "inactive"}
{"smiles": "CC(=O)OC1CC2CCC1(C)C2(C)C", "note": "(stereo not given)", "Potency": "inactive"}
{"smiles": "C=C(C)C1CC=C(C)C(O)C1", "note": "(stereo not given)", "Potency": "inactive"}
{"smiles": "CCCCCCCCCC=O", "Potency": "inactive"}
{"smiles": "O=c1cc(-c2ccc(O)c(O)c2)oc2cc(O[C@@H]3O[C@@H](CO)[C@@H](O)[C@@H](O)[C@H]3O)cc(O)c12", "Potency": "inactive"}
{"smiles": "CCCCCC/C=C\\CCCCCCCC(=O)O", "Potency": "inactive"}
{"smiles": "CC(C)=CCC[C@](C)(O[C@@H]1O[C@H](CO)[C@@H](O)[C@H](O)[C@H]1O)[C@H]1CC[C@]2(C)[C@@H]1[C@H](O)C[C@@H]1[C@@]3(C)CC[C@H](O[C@@H]4O[C@H](CO)[C@@H](O)[C@H](O)[C@H]4O[C@@H]4O[C@H](CO)[C@@H](O)[C@H](O)[C@H]4O)C(C)(C)[C@@H]3CC[C@]12C", "Potency": "inactive"}
{"smiles": "COc1ccc(C(=O)O)cc1", "Potency": "inactive"}
{"smiles": "O=C(O)CC(O)(C(=O)O)C(O)C(=O)O", "note": "(stereo not given)", "Potency": "inactive"}
{"smiles": "CC(C)(O)[C@@H]1CC[C@](C)([C@H]2[C@@H](O)C[C@@]3(C)[C@@H]4C[C@H](O)[C@H]5C(C)(C)[C@@H](O[C@@H]6OC[C@@H](O)[C@H](O)[C@H]6O[C@@H]6O[C@H](CO)[C@@H](O)[C@H](O)[C@H]6O)CC[C@@]56C[C@@]46CC[C@]23C)O1", "Potency": "inactive"}
{"smiles": "COc1ccc(-c2coc3cc(O[C@@H]4O[C@H](CO)[C@@H](O)[C@H](O)[C@H]4O)ccc3c2=O)cc1", "Potency": "inactive"}
{"smiles": "C[C@@H]1OC(O[C@H]2[C@H](O)[C@@H](O)[C@H](OC[C@H]3O[C@@H](OC(=O)[C@]45CCC(C)(C)C[C@@H]4C4=CCC6[C@@]7(C)CC[C@H](OC8OC[C@H](O)[C@H](O)[C@H]8OC8O[C@@H](C)[C@H](O)[C@@H](O)[C@H]8O)[C@@](C)(CO)C7CC[C@@]6(C)[C@]4(C)CC5)[C@H](O)[C@@H](O)[C@@H]3O)O[C@@H]2CO)[C@H](O)[C@H](O)[C@H]1O", "note": "(stereo not given in full)", "Potency": "inactive"}
{"smiles": "O=C(/C=C/c1ccc(O)c(O)c1)OC1[C@H](O)CC(O)(C(=O)O)C[C@@H]1O", "note": "(stereo not given in full)", "Potency": "inactive"}
{"smiles": "CC(C)[C@H](C)CC[C@@H](C)[C@H]1CC[C@H]2[C@@H]3CC=C4C[C@@H](O)CC[C@]4(C)[C@H]3CC[C@]12C", "Potency": "inactive"}
{"smiles": "O=C(/C=C/c1ccc(O)c(O)c1)O[C@H]1[C@H](O)C[C@](O)(C(=O)O)C[C@H]1OC(=O)/C=C/c1ccc(O)c(O)c1", "Potency": "inactive"}
{"smiles": "CC1=CCC(=C(C)C)CC1", "Potency": "39.8 µM (active)"}
{"smiles": "C=C1C[C@@]23CC[C@H]4[C@@](C)(CCC[C@@]4(C)C(=O)O[C@@H]4O[C@H](CO)[C@@H](O)[C@H](O)[C@H]4O)[C@@H]2CC[C@]1(O[C@@H]1O[C@H](CO)[C@@H](O)[C@H](O[C@@H]2O[C@H](CO)[C@@H](O)[C@H](O)[C@H]2O)[C@H]1O[C@@H]1O[C@@H](C)[C@H](O)[C@@H](O)[C@H]1O)C3", "Potency": "inactive"}
{"smiles": "CC(C)=CCC[C@](C)(O[C@@H]1O[C@H](CO)[C@@H](O)[C@H](O)[C@H]1O)[C@H]1CC[C@]2(C)[C@@H]1[C@H](O)C[C@@H]1[C@@]3(C)CC[C@H](O)C(C)(C)[C@@H]3[C@@H](O[C@@H]3O[C@H](CO)[C@@H](O)[C@H](O)[C@H]3O)C[C@]12C", "Potency": "inactive"}
{"smiles": "CCCCC/C=C/C/C=C/CCCCCCCC(=O)O", "Potency": "22.4 µM (active)"}
{"smiles": "CC/C=C\\C/C=C\\C/C=C\\C/C=C\\CCCCC(=O)O", "activity change, negative = inhibition": "5.33% [at 4.27 µM]"}
{"smiles": "Cc1ccc(C(C)C)cc1", "Potency": "inactive"}
{"smiles": "C=C(C)C(CC=C(C)C)CC12CC(CC=C(C)C)C(C)(C)C(CC=C(C)C)(C(=O)/C(=C(\\O)c3ccc(O)c(O)c3)C1=O)C2=O", "note": "(stereo not given)", "Potency": "14.1 µM (active)"}
{"smiles": "C=CC(=C)CCC=C(C)C", "Potency": "inactive"}
{"smiles": "C=C1C[C@]23CC[C@H]4[C@@](C)(CCC[C@@]4(C)C(=O)O)[C@@H]2CC[C@@]1(O[C@@H]1O[C@H](CO)[C@@H](O)[C@H](O)[C@H]1O[C@@H]1O[C@H](CO)[C@@H](O)[C@H](O)[C@H]1O)C3", "Potency": "inactive"}
{"smiles": "O=Cc1ccccc1O", "Potency": "inactive"}
{"smiles": "C=CCc1ccc(OC)c(OC)c1", "Potency": "inactive"}
{"smiles": "CC(C)=CCC[C@](C)(O[C@@H]1O[C@H](CO)[C@@H](O)[C@H](O)[C@H]1O)[C@H]1CC[C@]2(C)[C@@H]1[C@H](O)C[C@@H]1[C@@]3(C)CC[C@H](O)C(C)(C)[C@@H]3[C@@H](O[C@@H]3O[C@H](CO)[C@@H](O)[C@H](O)[C@H]3O[C@@H]3O[C@@H](C)[C@H](O)[C@@H](O)[C@H]3O)C[C@]12C", "Potency": "inactive"}
{"smiles": "CCCCCC/C=C/CCCCCCCCCC(=O)O", "Potency": "inactive"}
{"smiles": "CCCCCCCCCCCCCCCCCCCCCC(=O)O", "Potency": "inactive"}
{"smiles": "CC(=O)OC/C=C/c1ccccc1", "Potency": "inactive"}
{"smiles": "CCCCCC(=O)CC", "Potency": "inactive"}
